# Test results from PubChem BioAssay (Tox21).
# Results filed as inconclusive are left out. A call without a number means that no potency is given here. Unmarked numbers belong to inactive results. Calls of active or inactive are those of the source. The call rests on the fitted dose curve; in most records, active means well fitted curve in the direction sought with a large enough effect in the repeat runs; inconclusive means weak or mixed curves; inactive means no such curve, though single readings can be large; an effect the other way counts as inactive or inconclusive.
# Legend:
# [1] = qHTS RealTime-Glo MT Cell Viability Assay in HEK293 cells - 16 hour (AID 1224872); further: top concentration of the series differs between compounds; nearly all actives have a fitted effect of over 50% in size
# Outline: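 Cells + reagent dispensed (600 cells/well, HEK293) → 5 h at 37 C/5% CO2 → 23 nL compound in DMSO pinned → 40 h at 37 C → luminescence read at 0, 8, 16, 24, 32, 40 h.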
# [2] = qHTS RealTime-Glo MT Cell Viability Assay in HepG2 cells - 8 hour (AID 1224873); further: nearly all actives have a fitted effect of over 55% in size
# Outline: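 Real-time viability: cells seeded at 600 per well together with NanoLuc and cell-permeant prosubstrate, compounds added after 5 h incubation. Luminescence tracked at 0, 8, 16, 24, 32 and 40 h of exposure.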
# [3] = qHTS RealTime-Glo MT Cell Viability Assay in HEK293 cells - 40 hour (AID 1224874); settings: RealTime-Glo luminescence; max response: active compounds read low; further: nearly all actives have a fitted effect of over 50% in size; further: potency means the concentration at half of the fitted maximal effect
# Outline: (§1)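 Measured as luminescence from the same continuously cultured HEK293 wells at successive time points (0, 8, 16, 24, 32, 40 h) after compound addition. Reagent present from seeding; dosing at 5 h; incubation 37 C.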
# [4] = A CellTox Green Cytotoxicity Assay to monitor cytotoxicity in HEK293 cells - 24 hour (AID 1224875); further: series mostly up to about 77 µM; nearly all actives have a fitted effect of over 45% in size
# Outline: (§2)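 Homogeneous no-lysis format: HEK293 cell suspension mixed with CellTox Green reagent, seeded, incubated 5 h at 37 C/5% CO2, then dosed by pintool with compound in DMSO.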
# [5] = A CellTox Green Cytotoxicity Assay to monitor cytotoxicity in HepG2 cells - 16 hour (AID 1224876); further: nearly all actives have a fitted effect of over 45% in size
# Outline: (§3)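 Fluorescent DNA-binding dye, 600 HepG2 cells/well, 5 h preincubation then compound in DMSO; same plates read at 0–40 h, 37 C.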
# [6] = qHTS RealTime-Glo MT Cell Viability Assay in HepG2 cells - 32 hour (AID 1224877); further: nearly all actives have a fitted effect of over 55% in size
# Outline: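 Real-time, nonlytic viability: 600 HepG2 cells/well mixed with NanoLuc enzyme plus prosubstrate; 5 h settle, compound (DMSO) added by pintool; luminescence monitored over 40 h at 37 C.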
# [7] = A CellTox Green Cytotoxicity Assay to monitor cytotoxicity in HepG2 cells - 24 hour (AID 1224878); further: nearly all actives have a fitted effect of over 45% in size
# Outline: as §3
# [8] = A CellTox Green Cytotoxicity Assay to monitor cytotoxicity in HepG2 cells - 40 hour (AID 1224879); further: nearly all actives have a fitted effect of over 40% in size
# Outline: as §3
# [9] = qHTS RealTime-Glo MT Cell Viability Assay in HEK293 cells - 0 hour (AID 1224880); further: top concentration of the series differs between compounds; nearly all actives have a fitted effect of over 45% in size
# Outline: as §1
# [10] = A CellTox Green Cytotoxicity Assay to monitor cytotoxicity in HEK293 cells - 32 hour (AID 1224881); further: nearly all actives have a fitted effect of over 40% in size
# Outline: as §2
Compound,Potency [1],Potency [2],max response [3] [%],Potency [4],Potency [5],Potency [6],Potency [7],Potency [8],Potency [9],Potency [10],Potency [3]
FC(F)(F)C(F)(F)C(F)(F)C(F)(F)C(F)(F)C(F)(F)CCI,inactive,inactive,-0.265,inactive,inactive,inactive,inactive,inactive,inactive,inactive,
CCN(CC)CCc1nc(-c2ccccc2)no1,inactive,inactive,0.0849,inactive,inactive,inactive,inactive,inactive,inactive,inactive,
O=C1CCCCCO1,inactive,inactive,10.5,inactive,inactive,inactive,inactive,inactive,inactive,inactive,
CC(=O)SCc1ccco1,inactive,inactive,13.4,inactive,inactive,inactive,inactive,inactive,inactive,inactive,
CCOc1ccc(NC(=O)CC(C)=O)cc1,inactive,inactive,-6.1,inactive,inactive,inactive,inactive,inactive,inactive,inactive,
O=C(c1ccc(O)cc1)c1ccc(O)cc1,inactive,inactive,-22.8,inactive,inactive,inactive,inactive,inactive,inactive,inactive,
Nc1ccc(C(=O)N2CC3CC(CN(Cc4ccccc4)C3)C2)cc1,inactive,inactive,-8.65,inactive,inactive,inactive,inactive,inactive,inactive,inactive,
CC(=O)OC/C=C/c1ccccc1,inactive,inactive,5.43,inactive,inactive,inactive,inactive,inactive,inactive,inactive,
Cc1cc(NC(=O)C(=O)O)cc(C)c1Oc1ccc(O)c2c1CCC2,inactive,inactive,-8.77,inactive,inactive,inactive,inactive,inactive,inactive,inactive,
O=C(Cl)c1c(Cl)cccc1Cl,inactive,inactive,-14.9,inactive,inactive,inactive,inactive,inactive,inactive,inactive,
Cc1ncsc1CCO,inactive,inactive,14.2,inactive,inactive,inactive,inactive,inactive,inactive,inactive,
C[Si](C)O[Si](C)(C)O[Si](C)(C)O[Si](C)C,inactive,inactive,7.78,inactive,inactive,inactive,inactive,inactive,inactive,inactive,
CCC(=O)OC(C)(C)C1CC=C(C)CC1 (centres undefined),inactive,inactive,-0.19,inactive,inactive,inactive,inactive,inactive,inactive,inactive,
Nc1cnn([C@@H]2O[C@H](CO)[C@@H](O)[C@H]2O)c(=O)n1,inactive,inactive,-6.05,inactive,inactive,inactive,inactive,inactive,inactive,inactive,
CC(C)CCCCCCOC(=O)c1ccc(C(=O)OCCCCCCC(C)C)c(C(=O)OCCCCCCC(C)C)c1,inactive,inactive,-0.306,inactive,inactive,inactive,inactive,inactive,inactive,inactive,
O=S(=O)(O)c1ccc(O)c2ncccc12,inactive,inactive,27.2,inactive,inactive,inactive,inactive,inactive,inactive,inactive,
CC(=O)Nc1ccc(/C=N/NC(N)=S)cc1,inactive,inactive,0.836,inactive,inactive,inactive,inactive,inactive,inactive,inactive,
CCCCCCCCCCCCCCCBr,inactive,inactive,-1.7,inactive,inactive,inactive,inactive,inactive,inactive,inactive,
CC(=O)N(O)CCCCCNC(=O)CCC(=O)N(O)CCCCCNC(=O)CCC(=O)N(O)CCCCCN,inactive,inactive,,inactive,inactive,inactive,inactive,inactive,inactive,inactive,21.3 µM (active)
CCCCOC(=O)c1ccccc1C(=O)OCC(CC)CCCC (centres undefined),inactive,inactive,-10,inactive,inactive,inactive,inactive,inactive,,inactive,
